An excerpt weighted towards active compounds, which were near 2.3% of everything screened.
SENP8 block-1 – SENP8 protease inhibition; inhibition, % at 10 µM; Q96LD8; purified SENP8, Z-RLRGG-aminoluciferin cleavage, luminescence; 330,000 tested, 1.2% active; in the data active = inhibition above about 50%
Target sequence (Q96LD8 whole entry, looked up): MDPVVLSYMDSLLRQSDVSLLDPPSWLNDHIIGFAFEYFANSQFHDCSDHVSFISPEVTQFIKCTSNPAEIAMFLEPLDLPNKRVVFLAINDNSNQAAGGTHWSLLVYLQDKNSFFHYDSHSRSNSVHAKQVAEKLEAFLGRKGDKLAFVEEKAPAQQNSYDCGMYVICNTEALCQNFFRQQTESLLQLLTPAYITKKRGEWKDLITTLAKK
SENP6 inh – blocks the human protease SENP6. Q9GZR1. Recombinant SENP6 catalytic domain, aminoluciferin luminescence. inhibition, % at 10 µM. 330,000 tested, 1.8% active;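 active = inhibition above about 50% at the single tested dose, limit read from the data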
Target sequence (Q9GZR1 628-1112 limits assumed): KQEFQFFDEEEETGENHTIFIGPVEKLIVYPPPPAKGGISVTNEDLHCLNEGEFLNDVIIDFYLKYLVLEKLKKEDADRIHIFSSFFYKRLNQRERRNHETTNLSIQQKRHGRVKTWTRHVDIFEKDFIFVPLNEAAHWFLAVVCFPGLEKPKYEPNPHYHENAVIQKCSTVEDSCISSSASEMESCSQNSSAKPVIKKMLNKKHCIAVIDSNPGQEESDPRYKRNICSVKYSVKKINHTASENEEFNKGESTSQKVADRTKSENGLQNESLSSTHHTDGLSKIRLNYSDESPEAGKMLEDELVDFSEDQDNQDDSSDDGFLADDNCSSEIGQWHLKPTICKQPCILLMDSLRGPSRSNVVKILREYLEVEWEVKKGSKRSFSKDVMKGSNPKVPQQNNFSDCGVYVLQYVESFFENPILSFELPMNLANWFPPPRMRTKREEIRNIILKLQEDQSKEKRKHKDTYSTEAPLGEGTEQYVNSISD
LGR2 inh – blocks bursicon-induced cAMP signaling via Drosophila LGR2; HEK293 LGR2, CRE-luciferase, bursicon-stimulated, 4 h; inhibition, % at 9.99 µM; 380,000 tested, 0.35% active; AID 720647;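 active = drop in luminescence signal, shown as inhibition above about 50% in the replicate tests, limit read from the data, passing the limit was not always enough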;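 note: agonist challenge used bursicon conditioned medium at about half maximal strength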
SENP8 block-2 – SENP8 (human) protease inhibition. inhibition, % at 20 µM. Q96LD8. 360,000 tested, 0.64% active. recombinant SENP8, Nedd8 substrate fluorescence; in the data active = inhibition mostly above about 40%, no sharp cut-off; inactive = mostly below about 27%
SENP7 inh – inhibitors of human SENP7 protease; inhibition, % at 5 µM; recombinant SENP7, Z-RLRGG-aminoluciferin luminescence, 40 min; AID 434973; 330,000 tested, 1.5% active;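 active = inhibition above about 50% at the single test dose, limit read from the data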
HSP90 refold inh – HSP90 refolding inhibition in rabbit reticulocyte lysate | luciferase refolding luminescence, 3 h | inhibition, % at 5.6 µM | 290,000 tested, 0.91% active | AID 1789;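 active = inhibition above the screen-wide mean plus 3 SD, computed separately per campaign, cut at about 16% in these data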;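 note: inhibitors lower the luminescence because luciferase stays unfolded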
HSP90 confirm – HSP90 inhibition, confirmation assay; inhibition, % at 5.9 µM; shares compounds with HSP90 refold inh; AID 1846; rabbit reticulocyte lysate, luciferase refolding luminescence, 3 h; 2,300 tested, 64% active; in the data active = inhibition above about 18%
FLuc counter – counter-screen for HSP90 inhibitors: inhibitors of firefly luciferase. shares compounds with HSP90 refold inh. purified native firefly luciferase, luminescence. inhibition, % at 5.9 µM. 2,300 tested, 48% active;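 active = inhibition above the mean inhibition of all tested sample wells plus 3 SD, cut at about 10% in these data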
Each line names hits and unclear results; the compound was inactive in the other large screens (follow-up assays come after a bar, where shown).

COCC(=O)N1C[C@@H](C)[C@@H](OC)CN(C)C(=O)c2ccc(NC(=O)c3ccc(F)cc3)cc2OC[C@@H]1C	none (no result: SENP8 block-1, SENP6 inh, SENP8 block-2, SENP7 inh, HSP90 refold inh)
O=C(NCC[C@@H]1CC[C@H](NC(=O)c2cnccn2)[C@@H](CO)O1)Nc1ccc(F)cc1	none (no result: SENP8 block-1, SENP6 inh, SENP8 block-2, SENP7 inh, HSP90 refold inh)
Cc1noc(C)c1S(=O)(=O)N(C)C[C@H]1Oc2ccc(NC(=O)NC(C)C)cc2CC(=O)N([C@@H](C)CO)C[C@H]1C	none (no result: SENP8 block-1, SENP6 inh, SENP8 block-2, SENP7 inh, HSP90 refold inh)
CC1CCCC(NC(=O)COC(=O)c2ccccc2[N+](=O)[O-])C1C (stereo not drawn)	none (no result: LGR2 inh)
COc1ccc(NC(=O)Nc2ccc3c(c2)CC(=O)N([C@H](C)CO)C[C@@H](C)[C@@H](CN(C)C(=O)NC(C)C)O3)cc1	none (no result: SENP8 block-1, SENP6 inh, SENP8 block-2, SENP7 inh, HSP90 refold inh)
Cc1ccnc(SCC(=O)N2CCc3ccccc32)n1	none
O=C(N/N=C/c1cccnc1)NC12CC3CC(CC(C3)C1)C2	HSP90 refold inh 32 | HSP90 confirm inactive | FLuc counter inactive
CCCOC(=O)Nc1ccc(N2CCCCC2)cc1	HSP90 refold inh 21 (no result: LGR2 inh) | HSP90 confirm 34 | FLuc counter 21
COCCN(Cc1nc(-c2ccc(-c3ccccc3)cc2)oc1C)C(C)C	HSP90 refold inh 85.3 | HSP90 confirm 88.9 | FLuc counter 20.6
COc1ccc(-c2cc(C)nc3c(-c4ccccc4)cnn23)cc1	LGR2 inh inconclusive, HSP90 refold inh 21 (no result: SENP8 block-1, SENP6 inh, SENP7 inh) | HSP90 confirm 45 | FLuc counter 28
COc1ccccc1N1CCN(/N=C/c2ccc(C(=O)O)cc2)CC1	HSP90 refold inh 46 | HSP90 confirm 60 | FLuc counter 39
O=C(O)COn1c(-c2ccc(Cl)cc2)nc2ccc(Cl)cc21	none (no result: LGR2 inh)
COc1ccc(-n2ncc3c(NCCN4CCOCC4)ncnc32)cc1	HSP90 refold inh 26 (no result: LGR2 inh) | HSP90 confirm 27 | FLuc counter 19
COc1cc(/C=N/Nc2ccc(Cl)c(C(=O)O)c2)ccc1OC(=O)c1ccc(F)cc1	HSP90 refold inh 60 | HSP90 confirm 73 | FLuc counter inactive
C[C@@H]1CN([C@H](C)CO)C(=O)c2cc(NC(=O)Nc3ccccc3)ccc2O[C@H]1CN(C)CC1CCCCC1	none (no result: SENP8 block-1, SENP6 inh, SENP8 block-2, SENP7 inh, HSP90 refold inh)
COc1ccc(N(C(C)C(=O)Nc2ccc(S(=O)(=O)N3CCCCC3)cc2)S(C)(=O)=O)cc1 (stereo not drawn)	HSP90 refold inh 18.1 | HSP90 confirm inactive | FLuc counter inactive
CCC(=O)OCCNc1cc(SCCC(=O)OC)c2nonc2c1[N+](=O)[O-]	none
COc1ccccc1CNC(=O)CSc1nc(-c2ccccc2)cn1N	none (no result: LGR2 inh)
C[C@@H]1CN([C@@H](C)CO)C(=O)Cc2cc(NC(=O)CCC(F)(F)F)ccc2O[C@H]1CN(C)Cc1ccc(C(F)(F)F)cc1	none (no result: SENP8 block-1, SENP6 inh, SENP8 block-2, SENP7 inh, HSP90 refold inh)
COc1ccc(C(=O)NCCn2cc(SCC(=O)NCC3CCCO3)c3ccccc32)cc1 (stereo not drawn)	HSP90 refold inh 29 | HSP90 confirm inactive | FLuc counter inactive
Cc1ccc(S(=O)(=O)/N=C2\C=C(Nc3cccc(C(=O)O)c3)C(=O)c3ccccc32)cc1	SENP8 block-1 93, SENP6 inh 91, SENP8 block-2 83, SENP7 inh 64, HSP90 refold inh 96 | HSP90 confirm 92 | FLuc counter inactive
COc1cccc(/C=N/Nc2ncccc2[N+](=O)[O-])c1OC	SENP8 block-1 95, SENP6 inh 99, LGR2 inh 97, SENP7 inh 98, HSP90 refold inh 67 | HSP90 confirm 77 | FLuc counter 70
COc1ccccc1-c1ccc([C@H]2[C@@H](CO)N3CCCCN(Cc4ccncc4)C[C@H]23)cc1	none (no result: SENP8 block-1, SENP6 inh, SENP8 block-2, SENP7 inh, HSP90 refold inh)
CCCCc1nnc(NC(=O)CSc2nc(=O)cc(N)n2-c2cccc(C)c2)s1	HSP90 refold inh 33 (no result: LGR2 inh) | HSP90 confirm inactive | FLuc counter inactive
Cc1cc(-c2ccccc2)n2ncc(-c3ccccc3)c2n1	LGR2 inh 60, HSP90 refold inh 22 | HSP90 confirm 61 | FLuc counter 55
CCC(CC)C1C(C#N)=C(N)Oc2n[nH]c(-c3ccccc3)c21 (stereo not drawn)	HSP90 refold inh 17.6 (no result: LGR2 inh) | HSP90 confirm inactive | FLuc counter inactive
CCN(CC)CCN(C(=O)c1ccc(Br)s1)c1nc2cc3c(cc2s1)OCCO3	HSP90 refold inh 51 | HSP90 confirm inactive | FLuc counter inactive
COc1cccc(-c2ccc3c(c2)[C@H]2[C@H](CCN2C(=O)NC2CCCCC2)[C@H](CO)N3C)c1	none (no result: SENP8 block-1, SENP6 inh, SENP8 block-2, SENP7 inh, HSP90 refold inh)
C[n+]1ccc(/C=C/c2cccs2)cc1	HSP90 refold inh 28 | HSP90 confirm inactive | FLuc counter inactive
C[C@@H]1CN([C@H](C)CO)S(=O)(=O)c2ccc(/C=C/c3ccccc3)cc2O[C@@H]1CN(C)C(=O)c1cccnc1	none (no result: SENP8 block-1, SENP6 inh, SENP8 block-2, SENP7 inh, HSP90 refold inh)
CC(C)CC(=O)Nc1nc2ccc(S(C)(=O)=O)cc2s1	HSP90 refold inh 30 | HSP90 confirm inactive | FLuc counter inactive
COc1ccc(-c2cc(C(=O)N3CCOCC3)c3ccccc3n2)cc1OC	none (no result: HSP90 refold inh)
CCc1ccc(-c2nc(CSCC(=O)NCc3ccco3)c(C)o2)cc1	HSP90 refold inh 19 (no result: SENP8 block-1, SENP6 inh, SENP7 inh) | HSP90 confirm 31 | FLuc counter inactive
CC(C)S(=O)(=O)C1=NSC2=NC(=O)/C(=C\c3ccc(-c4cccc(C(=O)O)c4)o3)C(=N)N21	HSP90 refold inh 27 (no result: SENP8 block-1, SENP6 inh, SENP7 inh) | HSP90 confirm inactive | FLuc counter inactive
Cc1noc(C)c1S(=O)(=O)N(C)C[C@H]1Oc2ccc(NS(=O)(=O)c3cn(C)cn3)cc2CC(=O)N([C@@H](C)CO)C[C@H]1C	none (no result: SENP8 block-1, SENP6 inh, SENP8 block-2, SENP7 inh, HSP90 refold inh)
N=c1sccn1CC(=O)Nc1ccc([N+](=O)[O-])cc1Cl	HSP90 refold inh 21 | HSP90 confirm inactive | FLuc counter inactive
CC(C)OC(=O)c1sc2nc(-c3ccccc3)ccc2c1N	HSP90 refold inh 44.4 | HSP90 confirm 53.5 | FLuc counter 52.4
O=C(CN1C(=O)c2ccccc2S1(=O)=O)c1ccccc1	none (no result: LGR2 inh)
N#CCC(=O)Nc1ccc(C(=O)OCC(=O)c2ccc3c(c2)OCCO3)cc1	HSP90 refold inh 20 | HSP90 confirm 32 | FLuc counter inactive
C[C@@H]1CN([C@H](C)CO)S(=O)(=O)c2ccc(-c3ccncc3)cc2O[C@@H]1CN(C)C(=O)C1CCC1	none (no result: SENP8 block-1, SENP6 inh, SENP8 block-2, SENP7 inh, HSP90 refold inh)
N/C(=N\OC(=O)/C=C/c1ccccc1Cl)c1ccncc1	HSP90 refold inh 31 | HSP90 confirm inactive | FLuc counter inactive
O=C(COc1ccc(Cl)cc1)NCc1nnc(SCC(=O)Nc2ccccc2)o1	HSP90 refold inh 36.8 (no result: LGR2 inh) | HSP90 confirm inactive | FLuc counter inactive
C[C@@H]1CN([C@@H](C)CO)C(=O)c2cc(NS(=O)(=O)c3ccc(F)cc3)ccc2O[C@@H](C)CCCCO[C@H]1CN(C)CC1CC1	none (no result: SENP8 block-1, SENP6 inh, SENP8 block-2, SENP7 inh, HSP90 refold inh)
COc1ccc(CCNC(=O)COC(=O)c2ccc(S(=O)(=O)N3CCCC3)cc2)cc1OC	none (no result: HSP90 refold inh)
Cc1cccc(C)c1NC(=O)/C(C#N)=C/c1ccc(-c2ccc(C(=O)O)cc2)o1	HSP90 refold inh 34 | HSP90 confirm 36 | FLuc counter inactive
CN1C(=O)c2ccccc2C(C(=O)O)C1c1cccc(Cl)c1 (stereo not drawn)	none
O=C(CCN1C(=O)c2ccccc2C1=O)NCc1ccccc1	HSP90 refold inh 41 | HSP90 confirm inactive | FLuc counter inactive
COc1ccccc1Nc1nc(-c2sc(NC(=O)c3ccccc3)nc2C)cs1	HSP90 refold inh 47 | HSP90 confirm 24 | FLuc counter inactive

Compound activity from PubChem.
